POLI inh – inhibitors of human DNA polymerase iota; Q9UNA4; Pol iota fluorescent replication assay, 10 min; Potency, µM (titrated, usually from 115 µM), inactives show at the top dose activity, negative = inhibition, usual class: inhibitors; 390,000 tested, 1% active
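Fluorescent replication assay read twice, at 0 min and 10 min after adding 50 nM (final) substrate. Enzyme (10 nM) and compounds were first incubated 15 min at room temperature; enzyme-free buffer wells were negative controls.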
Pol eta inh – blocks human DNA polymerase eta activity | Q9Y253 | recombinant Pol eta, fluorescent DNA replication assay | Potency, µM (series often up to 114 µM), for the others: at the top dose activity change, negative = inhibition, usual class: inhibitors | 390,000 tested, 1.2% active; also: % is scaled to controls: 0 for no effect and ±100 for the full control effect
Target sequence (Q9Y253 whole entry, looked up): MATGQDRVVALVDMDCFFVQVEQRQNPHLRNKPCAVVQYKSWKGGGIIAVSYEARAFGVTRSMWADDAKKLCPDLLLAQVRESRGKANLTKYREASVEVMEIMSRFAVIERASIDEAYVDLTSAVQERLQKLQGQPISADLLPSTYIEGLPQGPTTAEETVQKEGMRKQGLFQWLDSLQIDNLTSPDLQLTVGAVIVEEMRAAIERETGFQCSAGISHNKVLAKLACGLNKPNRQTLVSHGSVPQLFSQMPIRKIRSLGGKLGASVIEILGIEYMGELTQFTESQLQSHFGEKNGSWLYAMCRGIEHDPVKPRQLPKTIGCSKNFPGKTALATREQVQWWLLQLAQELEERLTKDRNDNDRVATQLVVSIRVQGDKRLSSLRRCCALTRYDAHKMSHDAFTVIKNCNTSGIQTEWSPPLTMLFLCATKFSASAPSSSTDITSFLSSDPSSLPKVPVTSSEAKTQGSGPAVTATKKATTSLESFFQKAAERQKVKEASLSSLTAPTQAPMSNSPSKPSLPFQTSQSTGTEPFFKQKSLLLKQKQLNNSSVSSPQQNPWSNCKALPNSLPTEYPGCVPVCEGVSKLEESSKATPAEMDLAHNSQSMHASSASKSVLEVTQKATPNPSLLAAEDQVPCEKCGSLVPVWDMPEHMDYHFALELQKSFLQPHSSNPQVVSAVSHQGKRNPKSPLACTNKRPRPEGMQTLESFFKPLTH
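Pol eta (10 nM) was preincubated with compounds for 15 min at room temperature, after which fluorescent replication substrate (50 nM final) was added to start the reaction. Fluorescence was read kinetically at 0 and 10 min.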
FEN1 inhibitor – inhibitors of human flap endonuclease 1. Recombinant FEN1 flap cleavage, fluorescence, 15 min. Potency, µM (titrated, usually from 114 µM), for the others: top-dose activity change, negative = inhibition, hits mostly inhibitors. 390,000 tested, 0.35% active; also: % is scaled to controls: 0 for no effect and ±100 for the full control effect; nearly all actives have a fitted effect of over 65% in size
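Reaction started by adding substrate (50 nM final) to 10 nM enzyme after 15 min room-temperature compound preincubation. Reads at 0 and 15 min, with data normalized and fitted to a four-parameter Hill equation.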
Pol beta inh – blocks human DNA polymerase beta activity. P06746. Pol beta primer extension/strand displacement, fluorescence kinetic. Potency, µM (titrated, usually from 114 µM), for the others: top-dose activity change, negative = inhibition, hits mostly inhibitors. 340,000 tested, 1.3% active. AID 485314; also: % is scaled to controls: 0 for no effect and ±100 for the full control effect
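Kinetic readout of DNA synthesis with strand displacement by Pol beta. Compound and 10 nM enzyme sit 15 min at room temperature; 50 nM substrate starts the reaction, read immediately and at 10 min.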
WRN inhibitor – inhibitors of human WRN helicase | Potency, µM (series often up to 114 µM), for inactives: at the top dose activity change, negative = inhibition, usual class: inhibitors | 360,000 tested, 0.46% active | AID 651768 | Q14191 | WRN helicase unwinding, fluorescent forked duplex, kinetic; also: % is scaled to controls: 0 for no effect and ±100 for the full control effect; nearly all actives have a fitted effect of over 55% in size
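Primary qHTS, 1536-well format. 20 nM WRN + compound, 15 min RT; start with 100 nM forked fluorophore/quencher duplex, 2 mM ATP (final); kinetic read ex 525/em 598 nm.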
Pol kappa inh – inhibitors of human DNA polymerase kappa | Potency, µM (titrated, usually from 107 µM), for inactives: at the top dose activity, negative = inhibition, hits mostly inhibitors | 400,000 tested, 0.53% active | purified Pol kappa, fluorescent DNA synthesis assay, 10 min | Q9UBT6 | AID 588579; also: % is scaled to controls: 0 for no effect and ±100 for the full control effect
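Activity was followed as the change in fluorescence between reads at 0 and 10 min after starting the reaction with 50 nM substrate. Beforehand, 10 nM polymerase had been preincubated with compound for 15 min at room temperature.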
* hit, by the source's call; ! = not confirmed by another sample; [ ] = remark or other dose. The list is not random: actives were taken first. Their share in the collection is about 2.4%. Calls follow the shape of the dose curve; as a rule, active = well fitted curve in the direction sought with a large enough effect; inconclusive = small, poorly fitted or top-dose-only effect, or another doubt; inactive = no such curve, though single readings can be large; an effect the other way counts as inactive or inconclusive. Potency is read from the fitted curve at half-maximal effect.

For CC(C)OC(=O)/C(C#N)=C/c1ccc(-c2ccc(Cl)c(Cl)c2)o1 the results were POLI inh -25.7%, Pol eta inh 0.1%, FEN1 inhibitor -2.6%, Pol beta inh 10.9% and Pol kappa inh -2.6%.
`O=C(NN=C1CCCC1)c1cc(O)cc(O)c1` gave POLI inh 35.5µM*, Pol eta inh 50.1µM*, FEN1 inhibitor -25.6%, Pol beta inh 20µM*, WRN inhibitor -33.4% and Pol kappa inh inconclusive.
For Cc1cc(C(=O)COC(=O)c2ccc([N+](=O)[O-])o2)c(C)n1CC1CCCO1 (stereo not drawn) the results were POLI inh inconclusive, Pol eta inh -29.5%, FEN1 inhibitor inconclusive, Pol beta inh inconclusive, WRN inhibitor 6.7% and Pol kappa inh -31.5%.
For Nc1cc(=O)[nH]c(SCC(=O)N2N=C(c3ccc4ccccc4c3)CC2c2ccccc2)n1 (stereo not drawn) the results were POLI inh 44.7µM*, Pol eta inh inconclusive, FEN1 inhibitor -7.3%, Pol beta inh 4.5%, WRN inhibitor -9.6% and Pol kappa inh -7.9%.
Screening NC(=O)[C@@H]1CC2(CC(c3cccc(NC(=O)[C@H]4CCC(=O)N4)c3)=NO2)CN1C(=O)c1ccc(Cl)cc1 (stereo partly drawn) returned POLI inh -16.9%, Pol eta inh -14.1%, FEN1 inhibitor -7.5%, Pol beta inh -15.8%, WRN inhibitor 10.7% and Pol kappa inh -2.0%.
For Oc1cc2c(c(Cl)c1O)CCNC[C@H]2c1ccccc1 the results were Pol kappa inh -13.0%[19.4 µM].
`COc1c(CC=C(C)C)cc(C2CC(=O)c3c(O)cc(O)cc3O2)c(CC=C(C)C)c1O` (stereo not drawn) gave POLI inh -25.4%, Pol eta inh -1.8%, FEN1 inhibitor inconclusive, WRN inhibitor -6.4% and Pol kappa inh -5.4%.
`CN(C)c1ccc(Cn2ccc3ccccc32)cc1` gave POLI inh -6.9%, FEN1 inhibitor inconclusive and Pol kappa inh 0.5%.
`CCOC(=O)C1=C(O)c2ccccc2C(=O)/C1=C\c1ccc(C)cc1` gave POLI inh inconclusive, Pol eta inh inconclusive, FEN1 inhibitor 50.1µM*, Pol beta inh -9.7%, WRN inhibitor 44.7µM* and Pol kappa inh -2.1%.
`O=C(CSc1nc(C2CC2)nc2ccccc12)Nc1ccccc1` gave POLI inh 7.8%, Pol eta inh 5.5%, FEN1 inhibitor -12.6%, Pol beta inh 5.8%, WRN inhibitor -3.9% and Pol kappa inh -5.7%.
For CO[C@@]1(NC(=O)CSCC#N)C(=O)N2C(C(=O)O)=C(CSc3nnnn3C)CS[C@@H]21 the results were POLI inh inconclusive, Pol eta inh 2.24µM*!, FEN1 inhibitor -0.6%, Pol beta inh -2.1% and Pol kappa inh -4.5%[60.1 µM].
Screening COc1ccc(NC(=O)CC2C(=O)N(c3ccc(C)cc3)C(=O)N2CCc2ccccc2)cc1 (stereo not drawn) returned POLI inh -6.5%, Pol eta inh -14.4%, FEN1 inhibitor -11.1%, Pol beta inh 27.3% and Pol kappa inh -11.1%.
For Cc1cc(/C(N)=N/OC(=O)c2cccc(Cl)c2)no1 the results were POLI inh -33.3%[58.9 µM], Pol eta inh -11.9%, FEN1 inhibitor -10.2%, Pol beta inh 89.1µM*, WRN inhibitor inconclusive and Pol kappa inh -10.5%.
For CCN(C(=O)COC(=O)/C(C#N)=C/c1ccc(N(C)C)cc1)C1CCS(=O)(=O)C1 (stereo not drawn) the results were POLI inh 56.2µM*, Pol eta inh -18.6%, FEN1 inhibitor 0.1%, WRN inhibitor inconclusive and Pol kappa inh inconclusive.
`Cc1cc(NC(=O)c2cc([N+](=O)[O-])cc([N+](=O)[O-])c2)no1` gave POLI inh 6.7%, Pol eta inh 13.3%, FEN1 inhibitor -3.2%, Pol beta inh -0.1%, WRN inhibitor -7.1% and Pol kappa inh 10.5%.
`C1=Cc2ccccc2/C1=C\c1cccc(/C=C2\C=Cc3ccccc32)c1` gave POLI inh inconclusive, FEN1 inhibitor 35.5µM* and Pol kappa inh inconclusive.
Cc1ccc(CNC(=O)Cn2ccn(-c3ccc(F)cc3)c(=O)c2=O)cc1 was read as POLI inh 37.4%, Pol eta inh -18.4%, FEN1 inhibitor 0.4%, Pol beta inh -22.8% and Pol kappa inh 1.9%.
Screening O=C(O)c1cc(N/N=C/c2c(O)ccc3ccccc23)ccc1Cl returned POLI inh inconclusive, Pol eta inh inconclusive, FEN1 inhibitor inconclusive, Pol beta inh 79.4µM*, WRN inhibitor -21.9%[11.6 µM] and Pol kappa inh inconclusive.
Screening CCCCN1CCCc2cc(CN(CCCN3CCOCC3)C(=O)Nc3ccc(CC)cc3)ccc21 returned POLI inh 5.1%, Pol eta inh -19.9%, FEN1 inhibitor 9.0%, Pol beta inh -25.5% and Pol kappa inh -13.3%[60.1 µM].
`COc1ccc(-n2c(C)c3c(OC)cccc(=O)c3c2C)cc1` gave POLI inh 21.8%, Pol eta inh inconclusive, FEN1 inhibitor -8.3%, Pol beta inh 7.3%, WRN inhibitor -10.5% and Pol kappa inh -8.5%.
For O=C(CCNS(=O)(=O)c1ccccc1)OCC(=O)c1ccc(F)cc1 the results were POLI inh 30.3%, Pol eta inh -9.8%, FEN1 inhibitor -4.6%, WRN inhibitor -12.0% and Pol kappa inh 4.6%.
For CN(Cc1ccccc1)C(=O)[C@H](Cc1ccc2ccccc2c1)NC(=O)[C@@H]1C[C@@H](O)CN1C(=O)c1cn(C)c2ccccc12 the results were Pol kappa inh -11.2%[60.1 µM].
For O=C(N/N=C/c1ccccn1)c1cc(-c2ccc3ccccc3c2)n[nH]1 the results were POLI inh inconclusive, Pol eta inh inconclusive, FEN1 inhibitor 44.7µM*, Pol beta inh 20µM*, WRN inhibitor inconclusive and Pol kappa inh -24.6%.
For CCCCCCCCCC[n+]1cccc2cc(Br)ccc21 the results were POLI inh -5.7%, FEN1 inhibitor 2.7% and Pol kappa inh -36.3%.
`Cc1cc(NS(=O)(=O)c2ccc(NC(=O)c3ccc(Br)o3)cc2)nc(C)n1` gave POLI inh inconclusive, Pol eta inh 39.8µM*, FEN1 inhibitor 7.8%, Pol beta inh inconclusive, WRN inhibitor -5.0%[11.6 µM] and Pol kappa inh -20.6%.
Cc1cccc(N2CCn3c2nc2c3c(=O)n(CCCc3ccccc3)c(=O)n2C)c1 was read as POLI inh -3.4%, Pol eta inh -10.0%, FEN1 inhibitor 3.4%, Pol beta inh 89.1µM* and Pol kappa inh -29.1%.
Screening O=C(C1=C(O)C(=O)N(c2nc3ccc(Cl)cc3s2)C1c1ccco1)c1ccco1 (stereo not drawn) returned POLI inh 7.94µM*, Pol eta inh 20µM*, FEN1 inhibitor -35.6%, WRN inhibitor 50.1µM* and Pol kappa inh 39.8µM*.
